Measurements taken from PubChem BioAssay (EPA / NIEHS).
Inconclusive results are not listed. Some compounds were tested as several samples or in several runs, with calls that do not always agree. Calls of active or inactive are those of the source. The calls were made as follows: active = hit-call score of the fitted dose curve at least 0.9, where 1 is the maximum; inconclusive = response in the unintended direction; inactive = score below 0.9.

Test: Tanguay_ZF_120hpf_JAW_legacy: (Legacy) Oregon State University Tanguay Lab 120 Hour Post-fertilization zebrafish Assay for Jaw Malformation (AID 2283638);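 as to AC50: active means more embryos with jaw malformation than DMSO controls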
Experimental: Tanguay_ZF_120hpf_legacy is a whole embryo, multiplexed endpoint assay using zebrafish larvae exposed for 120 hours post fertilization on a 96-well plate.Tanguay_ZF_120hpf_JAW_legacy is one of one assay component(s) measured or calculated from the Tanguay_ZF_120hpf_legacy assay. It is designed to make measurements of zebrafish development as detected with brightfield microscopy of developing zebrafish embryos.Data from the assay component Tanguay_ZF_120hpf_JAW_legacy was analyzed into 1 assay endpoints. This assay endpoint, Tanguay_ZF_120hpf_JAW_legacy, was analyzed in the positive analysis fitting direction relative to DMSO as the negative control and baseline of activity. Using a type of morphology reporter, gain-of-signal activity can be used to understand changes in developmentals as they relate to the whole embryo. To generalize the intended target to other relatable targets, this assay endpoint is annotated to the zebrafish development intended target family, where the subfamily is embryonic jaw development.
Zebrafish husbandry: Tropical 5D wild-type adult zebrafish were housed in at an approximate density of 1000 per 100 gallon tank at the Sinnhuber Aquatic Research Laboratory, Oregon State University, Corvallis, OR. Each tank was kept at standard laboratory conditions of 28C on a 14-h light/10-h dark photoperiod in fish water consisting of reverse osmosis water supplemented with a commercially available salt (Instant Ocean). Spawning funnels were placed into the tanks the night prior, and embryos were collected and staged. To increase bioavailability, the chorion was enzymatically removed using pronase (63.6mg/ml, >/= 3.5U/mg, Sigma-Aldrich: P5147) at 4 hours post fertilization (hpf) using a custom automated dechorionator.Chemical exposures: Six hpf dechorionated embryos were placed 1 embryo per well in a 96-well plate prefilled with 90 ul of EM using automated embryo placement systems (AEPS). Ten microliters of each row of dilution plate 2 was added to 2 exposure plates. The final DMSO concentration used was 0.64% (vol/vol). Thirty-two embryos were also exposed to 5uM trimethyltin chloride (positive control). Plates were sealed to prevent evaporation and foil covered to reduce light exposure and kept in a 28C incubator. Embryos were statically exposed until 120 hpf. At 24 hpf, embryos were assessed for photomotor response using a custom photomotor response analysis tool (PRAT) and for developmental toxicity endpoints (MO24: mortality at 24 hpf, DP: developmental progression, SM: spontaneous movement, and NC: notochord distortion). At 120 hpf, locomotor activity was measured using Viewpoint Zebralab and assessed for 18 endpoints. Zebrafish acquisition and analysis program (ZAAP), a custom program designed to inventory, acquire, and manage zebrafish data, was used to collect developmental endpoints as either present or absent (i.e., binary responses were recorded). If mortality occurred for an embryo (at either 24 or 120 hpf), the non-mortality endpoints were not measured.

Structure (SMILES)	outcome	AC50
CCN1CCC2(CC1)COc1cc3c(cc12)N(C(=O)c1ccc(-c2ccc(-c4nnc(C)o4)cc2C)cc1)CC3	inactive	
ClC1(Cl)C2(Cl)C3(Cl)C4(Cl)C(Cl)(Cl)C5(Cl)C3(Cl)C1(Cl)C5(Cl)C24Cl (stereo unspecified)	inactive	
O=C1C2(Cl)C3(Cl)C4(Cl)C(Cl)(Cl)C5(Cl)C3(Cl)C1(Cl)C5(Cl)C24Cl (stereo unspecified)		8.93 µM (active)
C=CC(=O)OCCCCCC(C)C	inactive	
O=C(Nc1ccc2[nH]ccc2c1)c1cc2cc(F)ccc2n1Cc1cccc(F)c1	inactive	
C[C@]12CCC(=O)C[C@@H]1CC[C@@H]1[C@@H]2CC[C@]2(C)[C@@H](O)CC[C@@H]12	inactive	
Oc1cccc2cccnc12	inactive	
COc1cc(-c2ccc(N)c(OC)c2)ccc1N	inactive	47 µM (active)
O=C(O)C(Cl)(Cl)Cl	inactive	
ClCC(Cl)CCl	inactive	
CC(=O)[O][Hg][c]1ccccc1	inactive	
CC(C)(OO)c1ccccc1	inactive	
Cc1ccccc1N	inactive	
CC(C)(C)c1cc(O)ccc1O	inactive	
O=[N+]([O-])c1ccc(O)c([N+](=O)[O-])c1	inactive	
CCOP(=S)(OCC)Oc1nc(Cl)c(Cl)cc1Cl	inactive	
O=C(O)C(F)(F)C(F)(F)C(F)(F)C(F)(F)C(F)(F)C(F)(F)F	inactive	
CCCCCCCCc1ccc(O)cc1	inactive	
Cn1sc(Cl)cc1=O	inactive	
NC(=O)O	inactive	
O=c1[nH]c(=O)[nH]c(=O)[nH]1	inactive	
C=C(C)C(=O)[O][Sn]([CH2]CCC)([CH2]CCC)[CH2]CCC	inactive	
CN(C)N=O	inactive	
CCOP(=S)(OCC)SCSP(=S)(OCC)OCC	inactive	
CCC(C)(C)c1ccc(O)c(C(C)(C)CC)c1	inactive	
CCC(=O)C(CC(C)N(C)C)(c1ccccc1)c1ccccc1 (stereo unspecified)		34.4 µM (active)
C[C@@H]1C[C@@H]([C@H](O)CC2CC(=O)NC(=O)C2)C(=O)[C@@H](C)C1	inactive	
CC12CC1(C)C(=O)N(c1cc(Cl)cc(Cl)c1)C2=O (stereo unspecified)	inactive	
CC(C)(c1ccccc1)c1ccc(O)c(C(C)(C)c2ccccc2)c1	inactive	
O=C(O)C(F)(F)C(F)(F)C(F)(F)C(F)(F)C(F)(F)C(F)(F)C(F)(F)C(F)(F)C(F)(F)C(F)(F)F	inactive	
